# According to article PMC7862700, “An all-to-all approach to the identification of sequence-specific readers for epigenetic DNA modifications on cytosine”:
# Columns and labels:
# Assay in all cases: DAPPL (digital affinity profiling via proximity ligation, sequencing); 10 mM Tris-HCl pH 7.5, 50 mM NaCl, 1 mM DTT, 4% glycerol, room temperature, 30 min; GST-TFs on glutathione beads, 16-mer random dsDNA library, 0.1% formaldehyde crosslink after washing; high values mean tight binding
# FEV = target: T1, FEV (Homo sapiens, UniProt Q99581 1-238); conditions: protein: recombinant; tags: N-terminal GST; dsDNA, one strand shown
# T1 sequence: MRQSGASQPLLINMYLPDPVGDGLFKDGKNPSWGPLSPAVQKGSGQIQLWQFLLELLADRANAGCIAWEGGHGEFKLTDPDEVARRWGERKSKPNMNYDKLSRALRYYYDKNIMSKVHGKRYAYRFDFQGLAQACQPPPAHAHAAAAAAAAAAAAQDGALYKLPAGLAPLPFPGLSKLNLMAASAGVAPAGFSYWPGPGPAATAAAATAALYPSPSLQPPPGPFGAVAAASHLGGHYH
# How it was run: (§1)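 Binding signal is defined as a hexamer's read frequency for one factor over its frequency for the tag-only sample. To obtain reads, GST-fused human transcription factors were expressed in yeast, captured on glutathione beads, barcoded with DNA and pooled with that sample. Pools met 200 nmole of a 16-mer random double-stranded DNA library in Tris/NaCl/DTT/glycerol buffer for 30 min at room temperature before washing, 0.1% formaldehyde crosslinking, proximity ligation (BsaI/T4 ligase, 1 h, 37 °C), PCR and Illumina NextSeq500 sequencing.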
# ETV5 = ETV5 (Homo sapiens, UniProt P41161 1-510); conditions: protein: recombinant; tags: N-terminal GST; dsDNA, one strand shown
# How it was run: as §1
# HSF1 = HSF1 (Homo sapiens, UniProt Q00613 1-529); conditions: protein: recombinant; tags: N-terminal GST; chain copies: 3; dsDNA, one strand shown
# How it was run: as §1
# SPIC = target: T2, SPIC (Homo sapiens, UniProt Q8N5J4 1-248); conditions: protein: recombinant; tags: N-terminal GST; dsDNA, one strand shown
# T2 sequence: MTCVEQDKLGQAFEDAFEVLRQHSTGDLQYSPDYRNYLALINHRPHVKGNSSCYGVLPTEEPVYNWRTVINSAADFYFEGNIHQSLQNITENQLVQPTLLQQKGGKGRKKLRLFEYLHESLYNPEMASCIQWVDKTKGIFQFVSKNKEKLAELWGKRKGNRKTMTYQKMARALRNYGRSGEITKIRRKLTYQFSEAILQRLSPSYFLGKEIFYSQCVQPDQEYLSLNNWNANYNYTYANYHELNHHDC
# How it was run: as §1
# ELF4 = ELF4 (Homo sapiens, UniProt Q99607 1-663); conditions: protein: recombinant; tags: N-terminal GST; dsDNA, one strand shown
# How it was run: as §1
# ELK4 = target: T3, ELK4 (Homo sapiens, UniProt P28324-2 1-405); conditions: protein: recombinant; tags: N-terminal GST; dsDNA, one strand shown
# T3 sequence: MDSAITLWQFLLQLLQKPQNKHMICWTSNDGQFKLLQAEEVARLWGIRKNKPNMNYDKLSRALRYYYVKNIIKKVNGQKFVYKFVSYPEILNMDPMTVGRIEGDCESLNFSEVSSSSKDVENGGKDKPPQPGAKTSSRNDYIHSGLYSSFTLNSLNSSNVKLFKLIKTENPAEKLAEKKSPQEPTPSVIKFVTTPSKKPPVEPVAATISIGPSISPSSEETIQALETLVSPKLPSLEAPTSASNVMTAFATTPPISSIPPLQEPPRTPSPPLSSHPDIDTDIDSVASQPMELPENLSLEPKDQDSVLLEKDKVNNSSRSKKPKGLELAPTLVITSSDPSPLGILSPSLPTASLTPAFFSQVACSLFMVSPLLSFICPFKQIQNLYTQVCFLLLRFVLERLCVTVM
# How it was run: as §1
# ETV2 = target: T4, ETV2 (Homo sapiens, UniProt O00321 1-342); conditions: protein: recombinant; tags: N-terminal GST; dsDNA, one strand shown
# T4 sequence: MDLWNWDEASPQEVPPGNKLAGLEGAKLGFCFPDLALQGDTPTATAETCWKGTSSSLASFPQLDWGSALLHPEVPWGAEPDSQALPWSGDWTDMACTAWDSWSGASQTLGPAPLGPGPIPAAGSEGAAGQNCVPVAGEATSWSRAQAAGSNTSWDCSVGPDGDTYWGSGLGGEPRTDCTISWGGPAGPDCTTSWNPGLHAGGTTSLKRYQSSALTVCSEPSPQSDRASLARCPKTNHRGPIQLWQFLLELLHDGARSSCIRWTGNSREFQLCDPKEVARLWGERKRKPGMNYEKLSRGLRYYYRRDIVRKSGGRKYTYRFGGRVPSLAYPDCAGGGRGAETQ
# How it was run: as §1
# ELF3 = target: T5, ELF3 (Homo sapiens, UniProt P78545 1-371); conditions: protein: recombinant; tags: N-terminal GST; dsDNA, one strand shown
# T5 sequence: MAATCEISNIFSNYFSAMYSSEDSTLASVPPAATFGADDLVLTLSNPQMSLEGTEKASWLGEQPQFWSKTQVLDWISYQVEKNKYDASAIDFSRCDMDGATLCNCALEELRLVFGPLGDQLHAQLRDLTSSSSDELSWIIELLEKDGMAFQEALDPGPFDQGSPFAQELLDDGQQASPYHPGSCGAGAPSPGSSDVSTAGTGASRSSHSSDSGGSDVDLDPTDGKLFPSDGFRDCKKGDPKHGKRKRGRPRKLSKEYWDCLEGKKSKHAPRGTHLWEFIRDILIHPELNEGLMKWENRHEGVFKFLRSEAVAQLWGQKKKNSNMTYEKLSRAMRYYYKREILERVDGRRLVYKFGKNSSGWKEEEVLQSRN
# How it was run: as §1
# CRX = CRX (Homo sapiens, UniProt O43186 1-299); conditions: protein: recombinant; tags: N-terminal GST; dsDNA, one strand shown
# How it was run: as §1
# ETV1 = ETV1 (Homo sapiens, UniProt P50549 1-477); conditions: protein: recombinant; tags: N-terminal GST; dsDNA, one strand shown
# How it was run: as §1
# ERF = target: T6, ERF (Homo sapiens, UniProt P50548 1-548); conditions: protein: recombinant; tags: N-terminal GST; dsDNA, one strand shown
# T6 sequence: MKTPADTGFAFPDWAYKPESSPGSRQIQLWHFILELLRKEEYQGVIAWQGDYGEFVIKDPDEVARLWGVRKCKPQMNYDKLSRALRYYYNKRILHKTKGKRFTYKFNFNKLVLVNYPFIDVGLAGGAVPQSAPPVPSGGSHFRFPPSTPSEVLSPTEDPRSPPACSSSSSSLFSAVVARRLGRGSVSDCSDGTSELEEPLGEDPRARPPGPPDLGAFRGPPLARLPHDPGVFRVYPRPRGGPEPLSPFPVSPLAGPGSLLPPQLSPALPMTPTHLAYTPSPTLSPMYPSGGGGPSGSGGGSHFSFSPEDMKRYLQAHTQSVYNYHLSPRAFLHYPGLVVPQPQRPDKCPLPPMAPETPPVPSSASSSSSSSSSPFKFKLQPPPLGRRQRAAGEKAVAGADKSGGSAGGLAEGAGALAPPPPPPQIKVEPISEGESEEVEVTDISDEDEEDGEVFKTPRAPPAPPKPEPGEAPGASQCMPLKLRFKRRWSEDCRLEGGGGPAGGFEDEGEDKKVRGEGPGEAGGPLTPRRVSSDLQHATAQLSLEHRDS
# How it was run: as §1
# ETV3L = target: T7, ETV3L (Homo sapiens, UniProt Q6ZN32 1-361); conditions: protein: recombinant; tags: N-terminal GST; dsDNA, one strand shown
# T7 sequence: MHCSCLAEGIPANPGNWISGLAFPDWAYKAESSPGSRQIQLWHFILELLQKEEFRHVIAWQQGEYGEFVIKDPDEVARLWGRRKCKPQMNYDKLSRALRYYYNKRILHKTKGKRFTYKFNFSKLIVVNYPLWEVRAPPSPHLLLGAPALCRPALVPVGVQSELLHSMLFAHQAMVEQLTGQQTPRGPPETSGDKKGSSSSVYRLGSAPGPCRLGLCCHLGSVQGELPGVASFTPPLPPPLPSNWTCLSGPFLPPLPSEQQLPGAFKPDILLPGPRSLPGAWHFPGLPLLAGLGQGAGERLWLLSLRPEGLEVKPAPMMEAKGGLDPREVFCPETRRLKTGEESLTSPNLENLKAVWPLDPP
# How it was run: as §1
# ETS2 = target: T8, ETS2 (Homo sapiens, UniProt P15036 1-469); conditions: protein: recombinant; tags: N-terminal GST; dsDNA, one strand shown
# T8 sequence: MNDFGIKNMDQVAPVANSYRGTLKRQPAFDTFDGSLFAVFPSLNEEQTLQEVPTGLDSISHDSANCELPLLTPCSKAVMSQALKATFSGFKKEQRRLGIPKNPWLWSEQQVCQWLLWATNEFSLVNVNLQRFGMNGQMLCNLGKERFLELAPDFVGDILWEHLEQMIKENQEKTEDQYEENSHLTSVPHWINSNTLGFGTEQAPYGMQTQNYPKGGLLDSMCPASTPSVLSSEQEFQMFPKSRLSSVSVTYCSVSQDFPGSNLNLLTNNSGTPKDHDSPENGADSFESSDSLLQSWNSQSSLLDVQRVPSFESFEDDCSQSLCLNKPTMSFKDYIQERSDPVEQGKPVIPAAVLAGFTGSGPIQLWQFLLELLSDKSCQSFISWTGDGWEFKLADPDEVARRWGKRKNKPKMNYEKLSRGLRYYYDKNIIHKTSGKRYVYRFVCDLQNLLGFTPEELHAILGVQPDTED
# How it was run: as §1
# SPDEF = target: T9, SPDEF (Homo sapiens, UniProt O95238 1-335); conditions: protein: recombinant; tags: N-terminal GST; dsDNA, one strand shown
# T9 sequence: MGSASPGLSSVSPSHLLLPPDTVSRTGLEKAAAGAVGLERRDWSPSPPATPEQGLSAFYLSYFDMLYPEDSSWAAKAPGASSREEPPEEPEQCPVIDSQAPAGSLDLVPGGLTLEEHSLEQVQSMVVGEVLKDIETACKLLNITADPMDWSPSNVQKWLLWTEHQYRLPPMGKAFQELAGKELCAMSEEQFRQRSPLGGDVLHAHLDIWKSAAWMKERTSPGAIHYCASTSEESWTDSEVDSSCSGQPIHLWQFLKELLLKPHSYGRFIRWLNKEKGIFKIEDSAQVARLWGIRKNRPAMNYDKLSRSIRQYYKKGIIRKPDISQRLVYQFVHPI
# How it was run: as §1
# ETV7 = target: T10, ETV7 (Homo sapiens, UniProt Q9Y603 1-341); conditions: protein: recombinant; tags: N-terminal GST; dsDNA, one strand shown
# T10 sequence: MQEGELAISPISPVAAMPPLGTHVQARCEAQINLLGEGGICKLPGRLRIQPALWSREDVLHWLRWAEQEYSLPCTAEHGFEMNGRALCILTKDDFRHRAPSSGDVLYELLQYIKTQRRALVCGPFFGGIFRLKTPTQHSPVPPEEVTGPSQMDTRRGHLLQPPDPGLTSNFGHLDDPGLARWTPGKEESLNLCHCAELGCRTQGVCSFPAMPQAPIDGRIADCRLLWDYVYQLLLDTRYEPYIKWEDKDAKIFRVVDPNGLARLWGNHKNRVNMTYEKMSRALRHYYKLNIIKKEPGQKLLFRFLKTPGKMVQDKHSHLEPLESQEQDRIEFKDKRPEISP
# How it was run: as §1
# ELF5 = target: T11, ELF5 (Homo sapiens, UniProt Q9UKW6-2 1-255); conditions: protein: recombinant; tags: N-terminal GST; dsDNA, one strand shown
# T11 sequence: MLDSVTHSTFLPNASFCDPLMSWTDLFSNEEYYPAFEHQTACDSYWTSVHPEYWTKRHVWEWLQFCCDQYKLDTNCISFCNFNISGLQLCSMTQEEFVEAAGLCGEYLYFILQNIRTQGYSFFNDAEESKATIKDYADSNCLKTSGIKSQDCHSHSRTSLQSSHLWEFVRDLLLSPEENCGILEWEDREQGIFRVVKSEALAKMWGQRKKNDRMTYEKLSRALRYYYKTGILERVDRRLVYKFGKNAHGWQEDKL
# How it was run: as §1
# ETV3 = target: T12, ETV3 (Homo sapiens, UniProt P41162-2 1-143); conditions: protein: recombinant; tags: N-terminal GST; dsDNA, one strand shown
# T12 sequence: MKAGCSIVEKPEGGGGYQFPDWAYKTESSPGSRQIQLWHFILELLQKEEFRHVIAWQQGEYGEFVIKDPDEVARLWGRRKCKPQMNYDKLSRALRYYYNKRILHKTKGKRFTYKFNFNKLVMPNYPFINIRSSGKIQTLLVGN
# How it was run: as §1
# ETV6 = ETV6 (Homo sapiens, UniProt P41212 1-452); conditions: protein: recombinant; tags: N-terminal GST; dsDNA, one strand shown
# How it was run: as §1
# ETV1, sequence (P50549 whole entry): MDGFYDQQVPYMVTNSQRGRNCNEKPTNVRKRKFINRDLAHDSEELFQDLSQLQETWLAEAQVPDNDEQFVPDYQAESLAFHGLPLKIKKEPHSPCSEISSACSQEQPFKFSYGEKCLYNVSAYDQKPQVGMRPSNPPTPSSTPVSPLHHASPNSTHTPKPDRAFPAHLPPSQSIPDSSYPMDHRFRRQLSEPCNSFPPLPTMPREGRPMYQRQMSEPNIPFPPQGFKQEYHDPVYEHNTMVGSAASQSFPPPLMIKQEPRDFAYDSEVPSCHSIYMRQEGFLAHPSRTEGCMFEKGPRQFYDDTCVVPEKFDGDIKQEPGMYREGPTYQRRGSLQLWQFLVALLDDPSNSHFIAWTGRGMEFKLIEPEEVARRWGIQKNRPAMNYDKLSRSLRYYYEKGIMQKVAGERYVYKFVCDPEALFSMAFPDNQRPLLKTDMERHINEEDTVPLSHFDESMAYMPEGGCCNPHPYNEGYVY
# ELF4, sequence (Q99607 whole entry): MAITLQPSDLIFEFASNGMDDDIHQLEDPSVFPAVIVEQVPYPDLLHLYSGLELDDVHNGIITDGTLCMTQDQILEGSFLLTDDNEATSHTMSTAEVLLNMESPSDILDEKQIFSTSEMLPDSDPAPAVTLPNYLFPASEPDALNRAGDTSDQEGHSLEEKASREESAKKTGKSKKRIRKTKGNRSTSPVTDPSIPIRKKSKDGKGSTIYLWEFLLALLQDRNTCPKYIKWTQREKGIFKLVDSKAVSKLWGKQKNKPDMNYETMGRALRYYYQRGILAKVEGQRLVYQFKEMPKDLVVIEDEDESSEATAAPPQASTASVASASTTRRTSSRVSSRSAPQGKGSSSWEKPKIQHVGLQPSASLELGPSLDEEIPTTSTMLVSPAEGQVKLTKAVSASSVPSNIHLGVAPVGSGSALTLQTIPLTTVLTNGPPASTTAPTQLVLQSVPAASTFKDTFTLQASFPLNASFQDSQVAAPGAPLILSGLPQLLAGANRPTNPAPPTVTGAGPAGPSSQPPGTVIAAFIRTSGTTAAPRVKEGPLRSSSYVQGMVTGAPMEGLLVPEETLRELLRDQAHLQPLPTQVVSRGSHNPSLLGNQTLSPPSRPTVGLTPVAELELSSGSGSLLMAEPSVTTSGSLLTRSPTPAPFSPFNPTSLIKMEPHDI
# ETV5, sequence (P41161 whole entry): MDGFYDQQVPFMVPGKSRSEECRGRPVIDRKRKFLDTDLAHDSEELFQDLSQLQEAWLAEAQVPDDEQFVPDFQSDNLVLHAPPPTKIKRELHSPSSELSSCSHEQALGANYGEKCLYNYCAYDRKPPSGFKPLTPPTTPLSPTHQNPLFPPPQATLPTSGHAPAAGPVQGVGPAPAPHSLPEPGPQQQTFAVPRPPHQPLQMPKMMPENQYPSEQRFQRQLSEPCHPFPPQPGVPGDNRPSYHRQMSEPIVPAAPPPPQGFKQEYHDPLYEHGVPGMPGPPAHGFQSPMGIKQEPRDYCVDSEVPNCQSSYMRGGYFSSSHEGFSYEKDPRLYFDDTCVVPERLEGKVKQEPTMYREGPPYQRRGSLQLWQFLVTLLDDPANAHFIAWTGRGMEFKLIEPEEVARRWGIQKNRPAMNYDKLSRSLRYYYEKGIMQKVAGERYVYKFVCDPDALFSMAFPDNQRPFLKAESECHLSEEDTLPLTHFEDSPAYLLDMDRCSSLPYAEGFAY
# ETV6, sequence (P41212 whole entry): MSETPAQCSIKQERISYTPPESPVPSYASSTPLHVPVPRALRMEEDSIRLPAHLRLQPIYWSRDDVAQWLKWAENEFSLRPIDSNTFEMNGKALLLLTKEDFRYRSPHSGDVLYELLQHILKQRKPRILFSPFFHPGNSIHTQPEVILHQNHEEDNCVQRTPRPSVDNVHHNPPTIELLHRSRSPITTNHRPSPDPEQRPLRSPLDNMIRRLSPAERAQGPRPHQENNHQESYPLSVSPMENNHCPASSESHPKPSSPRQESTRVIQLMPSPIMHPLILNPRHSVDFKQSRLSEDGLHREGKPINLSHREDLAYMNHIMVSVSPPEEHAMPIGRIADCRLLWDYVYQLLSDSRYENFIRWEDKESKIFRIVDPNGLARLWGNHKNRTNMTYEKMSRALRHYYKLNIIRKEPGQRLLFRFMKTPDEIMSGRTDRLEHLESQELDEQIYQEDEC
# CRX, sequence (O43186 whole entry): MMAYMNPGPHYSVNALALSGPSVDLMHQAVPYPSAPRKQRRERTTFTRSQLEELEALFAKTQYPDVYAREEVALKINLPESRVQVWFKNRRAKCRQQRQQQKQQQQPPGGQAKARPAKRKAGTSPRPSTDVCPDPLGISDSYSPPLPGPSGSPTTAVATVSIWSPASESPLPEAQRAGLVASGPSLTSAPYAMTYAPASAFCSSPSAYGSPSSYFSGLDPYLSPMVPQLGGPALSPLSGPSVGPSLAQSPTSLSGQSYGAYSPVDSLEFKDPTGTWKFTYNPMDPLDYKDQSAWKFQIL
# HSF1, sequence (Q00613 whole entry): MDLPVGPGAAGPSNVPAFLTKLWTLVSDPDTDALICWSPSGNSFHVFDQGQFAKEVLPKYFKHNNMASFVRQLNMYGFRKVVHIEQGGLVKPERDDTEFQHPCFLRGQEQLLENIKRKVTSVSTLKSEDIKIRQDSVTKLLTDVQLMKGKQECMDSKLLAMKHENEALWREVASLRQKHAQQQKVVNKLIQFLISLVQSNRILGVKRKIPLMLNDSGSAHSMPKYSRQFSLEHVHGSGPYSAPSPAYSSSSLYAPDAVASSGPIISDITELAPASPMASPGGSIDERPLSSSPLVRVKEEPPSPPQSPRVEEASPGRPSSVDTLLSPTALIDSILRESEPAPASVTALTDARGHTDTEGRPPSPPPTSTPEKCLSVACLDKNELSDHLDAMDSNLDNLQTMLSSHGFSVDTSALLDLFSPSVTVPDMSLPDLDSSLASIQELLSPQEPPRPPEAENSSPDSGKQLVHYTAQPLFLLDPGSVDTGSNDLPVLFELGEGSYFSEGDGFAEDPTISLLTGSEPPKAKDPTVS
sequence,measurement,setting,value
ATGATT,binding signal,FEV,"1.15 fold enrichment (6-mer frequency, TF over GST control)"
same,binding signal,ETV5,"1.18 fold enrichment (6-mer frequency, TF over GST control)"
same,binding signal,HSF1,"1.33 fold enrichment (6-mer frequency, TF over GST control)"
same,binding signal,SPIC,"1.17 fold enrichment (6-mer frequency, TF over GST control)"
same,binding signal,ELF4,"1.12 fold enrichment (6-mer frequency, TF over GST control)"
same,binding signal,ELK4,"1.21 fold enrichment (6-mer frequency, TF over GST control)"
same,binding signal,ETV2,"1.26 fold enrichment (6-mer frequency, TF over GST control)"
same,binding signal,ELF3,"1.12 fold enrichment (6-mer frequency, TF over GST control)"
same,binding signal,CRX,"1.58 fold enrichment (6-mer frequency, TF over GST control)"
same,binding signal,ETV1,"1.19 fold enrichment (6-mer frequency, TF over GST control)"
same,binding signal,ERF,"1.18 fold enrichment (6-mer frequency, TF over GST control)"
same,binding signal,ETV3L,"1.24 fold enrichment (6-mer frequency, TF over GST control)"
same,binding signal,ETS2,"1.18 fold enrichment (6-mer frequency, TF over GST control)"
same,binding signal,SPDEF,"1.15 fold enrichment (6-mer frequency, TF over GST control)"
same,binding signal,ETV7,"1.17 fold enrichment (6-mer frequency, TF over GST control)"
same,binding signal,ELF5,"1.14 fold enrichment (6-mer frequency, TF over GST control)"
same,binding signal,ETV3,"1.3 fold enrichment (6-mer frequency, TF over GST control)"
same,binding signal,ETV6,"1.19 fold enrichment (6-mer frequency, TF over GST control)"
